Assay results reported in PubChem BioAssay AID1463 (National Center for Advancing Translational Sciences (NCATS), 2008).
Out of some 280,000 compounds screened, about 2,600 (0.93%) were called active. Inconclusive results (about 8%) are left out. Calls follow the shape of the dose curve; as a rule, active = well fitted curve in the direction sought with a large enough effect; inconclusive = small, poorly fitted or top-dose-only effect; inactive = flat fitted curve, though single readings scatter. The list comes from a sample in which actives are over-represented; it also holds similar structures and randomly drawn compounds. A call without a number means that no potency is given here.

test: Counterscreen qHTS for Inhibitors of Tau Fibril Formation, Fluorescence Polarization; settings: tau K18 P301L (four-repeat tau fragment) Alexa594 fluorescence, heparin fibrillization; series mostly up to 57.7 µM; also: nearly all actives have a fitted effect of over 55% in size
Method in brief: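 Human K18 P301L tau (15 uM unlabeled plus 0.24 uM Alexa 594-labeled, final) in 100 mM sodium acetate pH 7 was mixed with compound and 20 uM heparin and incubated 6 hr at 37 C.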
Potency is read from the fitted curve at half-maximal effect; tags tell the direction and shape of the fitted curve or compound fluorescence and quenching.

| Structure (SMILES) | Potency |
| --- | --- |
| O=C(N/N=C/c1ccc([N+](=O)[O-])o1)c1cccc(S(=O)(=O)N2CCOCC2)c1 | inactive |
| Oc1ccc2ccccc2c1N=Nc1nccs1 | 12.6 µM [quencher] (active) |
| COc1ccc(Nc2ncnc3ccc(OC)cc23)cc1 | inactive |
| CCOc1ccc(-n2c(C)nc3c(cnn3-c3ccc(C)cc3)c2=O)cc1 | inactive |
| CCOC(=O)/C(=N\Nc1ccccc1[N+](=O)[O-])c1csc(Nc2ccccc2)n1 | 7.08 µM [quencher] (active) |
| Cc1nnc(SCC(=O)NCc2ccccc2Cl)c2nn(-c3ccccc3)c(C)c12 | inactive |
| CCOc1cccc(NC(=O)CC#N)c1 | inactive |
| Cc1ccc(OC(=O)CCC(=O)Nc2ccc(Br)cc2)cc1 | inactive |
| COc1ccc(C(=O)Nc2ccc3nc(N4CCCCC4)cc(C)c3c2)cc1OC | 10 µM [quencher] (active) |
| O=c1[nH]c(N2CCN(Cc3ccc4c(c3)OCO4)CC2)nc2c1CCCC2 | inactive |
| O=C(Cn1c(=O)n(-c2ccc(F)cc2)c(=O)c2sccc21)Nc1cccc(C(F)(F)F)c1 | inactive |
| NS(=O)(=O)c1ccc(Nc2nc(-c3ccccc3)cs2)cc1 | 15.8 µM [quencher] (active) |
| CCCCNc1nc2c(c(=O)n(C)c(=O)n2C)n1Cc1cccc(OC)c1 | inactive |
| COc1ccc(NC(=O)COCc2cc(-c3ccco3)on2)cc1 | inactive |
| Cc1cc(Nc2ccccc2)n(CCC#N)n1 | inactive |
| CSc1nc(Nc2ccc(F)cc2)cc(-c2ccccc2)n1 | 7.08 µM [quencher] (active) |
| O=[N+]([O-])c1cc(S(=O)(=O)Nc2cccc(Cl)c2)ccc1N=Nc1c(O)[nH]c2ccccc12 | 14.1 µM [quencher] (active) |
| COc1cccc2sc(Nc3nc(C)c(C(C)=O)s3)nc12 | inactive |
| COc1ccc(C2CC(=O)Nc3cc(C)c(C)cc32)c(OC)c1OC (configuration not stated) | inactive |
| COc1ccc(Nc2nc(Cl)nc(NCc3ccco3)n2)cc1 | inactive |
| CCOC(=O)c1ccc2c(c1)N(Cc1cccc(OC)c1)C(=O)c1ccccc1S2(=O)=O | inactive |

| Structure (SMILES) | Potency |
| --- | --- |
| Cc1nc2ccn(Cc3cccs3)c(=O)c2cc1C(=O)NCc1ccc(Cl)cc1 | inactive |
| COc1ccc(CCNC(=O)c2ccc(CSCc3ccc(C)cc3)o2)cc1OC | inactive |
| CCOC(=O)c1c(NC(=S)Nc2ccccc2C)sc2c1CCC2 | inactive |
| CC1(C)CC(=O)c2ccc(O)cc2O1 | inactive |
| CCOC(=O)N1CCN(CCC(=O)Nc2cc(OC)ccc2OC)CC1 | inactive |
| CC(C)S(=O)(=O)c1csc(NC(=O)Nc2ccc(Cl)cc2)c1Cl | 25.1 µM [quencher] (active) |
| Cc1c(C(=O)Nc2ccccc2)sc2nc3n(c(=O)c12)CCCCC3 | inactive |
| CN1CCN(c2ccc(S(=O)(=O)Nc3ccccc3)cc2[N+](=O)[O-])CC1 | inactive |
| CCOC(=O)c1c(NC(=O)C(C)Sc2c[nH]c3ccccc23)sc2c1CCC2 (configuration not stated) | 7.94 µM [quencher] (active) |
| CCOC(=O)c1c(S(=O)(=O)NCC(=O)Nc2ccc(Cl)c(C(F)(F)F)c2)c(C)n(C)c1C | inactive |
| O=C(Nc1ccc(F)cc1F)c1ccc2c(=O)n3c(nc2c1)CCCCC3 | inactive |
| CCOc1ccc(N(Cc2ccccc2)C(=O)c2nc(S(C)(=O)=O)ncc2Cl)cc1 | inactive |
| COc1ccccc1Nc1ncnc2c1oc1ccccc12 | inactive |
| COCCNC(=O)c1ccccc1NS(=O)(=O)c1ccc(C)c([N+](=O)[O-])c1 | inactive |
| CCOC(=O)c1c(NC(C)=O)c2c3c(sc2n1Cc1c(C)cc(C)cc1C)CCCC3 | inactive |
| CCOC(=O)c1c(C)oc2nc(C)nc(N3CCN(c4ccc(OC)cc4)CC3)c12 | inactive |
| O=C(NNc1c2ccccc2nc2ccccc12)c1cc2ccccc2cc1O | 4.47 µM [quencher] (active) |
| CCOC(=O)Cn1c(=O)n(C2CCCCC2)c2nc(-c3cccc(OC)c3)nc(C(N)=O)c21 | inactive |
| CSc1ccccc1-c1nnc(NC(=O)c2ccc3c(c2)OCCO3)o1 | inactive |
| Cc1cc(Nc2ccccc2)nc(N)n1 | inactive |
| CCCOc1ccc(-c2cccc(NS(=O)(=O)c3ccccc3)c2)nn1 | inactive |

| Structure (SMILES) | Potency |
| --- | --- |
| N#C/C(=C/c1ccc(N2CCCCC2)o1)C(=O)NCCc1c[nH]c2ccccc12 | 15.8 µM [quencher] (active) |
| CCOc1ccccc1N(C)C(=O)c1cc2c(s1)-c1ccccc1OC2 | inactive |
| O=C(N/N=C/c1c[nH]c2ccccc12)c1cc2ccccc2o1 | inactive |
| Cc1nc(NNC(=O)c2ccccc2)cc(-c2ccccc2)n1 | inactive |
| CCCn1c2ccccc2c2cnn(CC(=O)N(CC)c3cc(C)ccc3C)c(=O)c21 | inactive |
| CCN(CCCNC(=O)c1cc2c(=O)n(CC)c3ccccc3c2s1)Cc1ccccc1 | inactive |
| COc1ccccc1CNC(=O)c1ccc(NC(=O)N2CC(C)Sc3ccccc32)cc1 (configuration not stated) | inactive |
| Oc1ccc(-c2nc3ccc(Cl)cn3c2Nc2ccc3c(c2)OCO3)cc1 | inactive |
| CCOC(=O)c1c(NC(=O)CSc2cn(CC)c3ccccc23)sc2c1CCC2 | inactive |
| O=C(Nc1ccc2ccccc2c1)Nc1ccc2snnc2c1 | 4.47 µM [quencher] (active) |
| COc1ccc(/C=N/Nc2ncnc3sc4c(c23)CCCC4)cc1O | 14.1 µM [quencher] (active) |
| O=C(Cn1cc(SCc2ccccc2)c2ccccc21)N1CCCCC1 | inactive |
| O=C(CCCN1C(=O)/C(=C/c2ccccc2)SC1=S)Nc1ccc(O)cc1 | 25.1 µM [quencher] (active) |
| CC(=O)Nc1cccc(/C(C)=N/NC(=O)c2ccccc2Cl)c1 | inactive |
| O=[N+]([O-])c1ccccc1NCc1ccc(Cl)cc1 | inactive |
| CCOC(=O)c1cccc(NC(=O)Cn2cnc3nc4c(cc3c2=O)CCCC4)c1 | inactive |
| O=C(CSc1nc(C2CC2)nc2ccccc12)Nc1ccc2c(c1)OCCO2 | inactive |
| CCOc1ccc(NC(=O)c2c(NC(=O)Cc3ccccc3)sc3c2CCCCC3)cc1 | inactive |
| CCOc1cccc(NC(=O)CSc2ncc(-c3ccc(Cl)cc3)[nH]2)c1 | 11.2 µM [quencher] (active) |
| CCC(=O)Nc1ccc2c(c1)nc(CCN1CCN(C)CC1)n2C | inactive |
